From PubChem BioAssay AID623868 (Vanderbilt High Throughput Screening Facility, 2012)
In all, about 2,100 compounds went through this assay and about 760 (36%) were called active.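 How the source made its calls: active means thallium-flux fluorescence traces judged by eye to show enhanced or reduced glutamate response, manual score 1 or -1, so both directions (some results past the limit were not filed as active); inactive means the rest, including fluorescent or raised-baseline compounds.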 Only a sample is shown.

experiment: non-GIRK thallium flux modulation in mGlu8 cells, confirmation, counter-screen for GIRK activator project, cell-based, HEK-293 rmGlu8, no GIRK (AID 623868); settings: thallium flux fluorescence, at 10 µM, actives lie on both sides, codes: 1 enhancer, -1 blocker, 0 none, thallium stimulus containing EC20 glutamate;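 further: extra codes mark interference with 3 for fluorescent and 4 for baseline rise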

For `O=C(CC(O)(C(F)(F)F)C(F)(F)F)Nc1ccc(Cl)c(Cl)c1`, which manual score is on record?
The manual score was 0 (inactive).

Which manual score does the source give for `Cc1noc(C)c1S(=O)(=O)N1CCC(Cc2ccccc2)CC1` here?
The manual score was 0 (inactive).

For `CCOC(=O)C1CCN(C(=O)NC23CC4CC(CC(C4)C2)C3)CC1`, which manual score is on record?
The manual score was 0 (inactive).

For `CC(C)OCCCNC(=O)c1cccc(NC(=O)c2ccccc2)c1`, which manual score is on record?
Its manual score is 0 (inactive).

Which manual score does the source give for `CC(C)C(=O)Nc1cccc(NC(=O)c2cc3ccccc3o2)c1` here?
The manual score was 0 (inactive).

With `COc1cccc(C(=O)Nc2nc(-c3ccccc3)c(-c3ccccc3)o2)c1` as the compound, how does the manual score read?
Its manual score is 1 (active).

For `CCc1ccc(C(=O)OCC(=O)Nc2cccc(S(=O)(=O)NC3=NCCCCC3)c2)cc1`, which manual score is on record?
Its manual score is 0 (inactive).

With `COC(=O)c1sc(NC(=S)NC(=O)c2ccccc2)nc1C` as the compound, how does the manual score read?
Its manual score is 1 (active).

For `CC(C)Oc1cccc(C(=O)NC(=S)Nc2ccccc2)c1`, which manual score is on record?
Its manual score is 1 (active).

With `Cc1ccc(/C=N/Nc2nc(Cl)c(Cl)cc2Cl)s1` as the compound, how does the manual score read?
The manual score was 1 (active).

Which manual score does the source give for `CCc1nc(N2CCOCC2)c(C#N)c2c1CCCC2` here?
The manual score was 0 (inactive).

With `O=C(NC(=S)Nc1cccc(Cl)c1N1CCCCC1)c1ccco1` as the compound, how does the manual score read?
The manual score was 1 (active).

Which manual score does the source give for `O=C(NC(=S)Nc1ccc(N2CCCCC2)cc1)c1ccco1` here?
Its manual score is 1 (active).

Which manual score does the source give for `Cc1nn(-c2ccccc2)c(OC(=O)c2cccs2)c1S(=O)(=O)c1ccccc1` here?
Its manual score is 0 (inactive).

Which manual score does the source give for `CC(Nc1nc(N2CCCCC2)nc2ccccc12)c1ccccc1` (centres undefined) here?
Its manual score is 0 (inactive).

Which manual score does the source give for `CC(=O)c1cccc(NC(=S)NC(=O)c2cccc(Cl)c2)c1` here?
The manual score was 1 (active).

For `CCCC1COC(Cn2cncn2)(c2ccc(C)cc2)O1` (centres undefined), which manual score is on record?
The manual score was 0 (inactive).

With `CC(C)CCn1c(SCC#N)nc2c(sc3ccccc32)c1=O` as the compound, how does the manual score read?
Its manual score is 0 (inactive).

Which manual score does the source give for `CC(C)c1ccc(-n2cccc2/C=C2/C(=N)N3C=CSC3=NC2=O)cc1` here?
Its manual score is 0 (inactive).

For `CCCCn1c(SCC(=O)NCc2ccco2)nc2ccccc2c1=O`, which manual score is on record?
Its manual score is 1 (active).

With `Cc1cc(N2CCC(C)CC2)n2ncc(-c3ccccc3)c2n1` as the compound, how does the manual score read?
Its manual score is 0 (inactive).

With `O=S(=O)(c1ccc(-c2nnc(SCc3nnc(-c4ccccc4)o3)o2)cc1)N1CCCC1` as the compound, how does the manual score read?
Its manual score is 0 (inactive).

Which manual score does the source give for `CCNC(=S)N/N=C/c1c(Cl)cccc1Cl` here?
Its manual score is 1 (active).

With `CCCN1C(=O)/C(=C/c2ccc(N3CCCC3)c(C)c2)NC1=S` as the compound, how does the manual score read?
Its manual score is 3 (inactive).

For `Cc1ccc(C)c2[nH]c(=O)c(CN(CCN3CCCC3)C(=O)Nc3ccc(F)cc3)cc12`, which manual score is on record?
Its manual score is 0 (inactive).

With `Cc1ccc(NC(=S)c2nc3ccccc3[nH]2)cc1` as the compound, how does the manual score read?
The manual score was 1 (active).

With `S=C(Nc1ccccc1Cl)Nc1ccc(Cl)cc1Cl` as the compound, how does the manual score read?
The manual score was 1 (active).

For `Cc1ccc(-c2n[nH]c(=S)n2/N=C/c2ccc(C)s2)cc1`, which manual score is on record?
The manual score was 1 (active).

Which manual score does the source give for `CS(=O)(=O)c1ccc2nc(NC(=O)Nc3ccc(Cl)c(Cl)c3)sc2c1` here?
Its manual score is 0 (inactive).

For `S=c1[nH]nc(CSc2nc3ccccc3s2)n1C1CCCCC1`, which manual score is on record?
Its manual score is 1 (active).

With `Cc1ccc(C)c(OCC(O)CN2C(C)CCCC2C)c1` (centres undefined) as the compound, how does the manual score read?
Its manual score is 0 (inactive).

With `Fc1ccc2nc(Nc3nc4c(F)cccc4s3)sc2c1` as the compound, how does the manual score read?
Its manual score is 1 (active).

With `COC(=O)c1[nH]c2ccc(C)cc2c1NC(=O)CCN1CCN(Cc2ccc3c(c2)OCO3)CC1` as the compound, how does the manual score read?
Its manual score is 0 (inactive).

Which manual score does the source give for `O=C(Nc1ccc(F)c(F)c1)NC1CCCCC1` here?
Its manual score is 0 (inactive).

Which manual score does the source give for `Cc1ccccc1Cn1c(-c2cncs2)nc2ccccc21` here?
The manual score was 0 (inactive).

With `Cc1ccccc1Cn1cc(NC(=O)c2nc3ncccn3n2)cn1` as the compound, how does the manual score read?
The manual score was 0 (inactive).

Which manual score does the source give for `CCCCn1c(-c2csc3c2CCC(C)C3)n[nH]c1=S` (centres undefined) here?
Its manual score is 1 (active).

For `FC(F)(F)c1cnc(NNC(=S)Nc2ccc(Cl)cc2)c(Cl)c1`, which manual score is on record?
Its manual score is 1 (active).

Which manual score does the source give for `Cc1c(C(=O)NC(=S)Nc2ccccc2N2CCCC2)cccc1[N+](=O)[O-]` here?
Its manual score is 1 (active).

Which manual score does the source give for `CCCCOc1cccc(OCCCC)c1C(=O)Nc1cc(C)on1` here?
The manual score was 0 (inactive).

Which manual score does the source give for `Cc1nc2ccccn2c1-c1csc(NCc2ccco2)n1` here?
The manual score was -0.5 (inactive).

With `O=C(Cn1c(=O)[nH]c2ccsc2c1=O)NC1CCCCCC1` as the compound, how does the manual score read?
Its manual score is 0 (inactive).

For `CCC(C)(C)NC(=O)C(c1ccc(F)cc1)N(Cc1ccco1)C(=O)c1cnccn1` (centres undefined), which manual score is on record?
Its manual score is 0 (inactive).

For `CCOc1ccc(Br)cc1/C(C)=N\NC1=NCCN1`, which manual score is on record?
The manual score was 0 (inactive).

With `Cc1cccc(NC(=S)NNC(=O)c2sccc2C)c1` as the compound, how does the manual score read?
The manual score was 1 (active).

For `CCOc1ccc(-c2nc(-c3cccnc3)no2)cc1OCC`, which manual score is on record?
Its manual score is 0 (inactive).

Which manual score does the source give for `Cc1cc(C)c2nc(NC(=O)c3cc(C)on3)sc2c1` here?
The manual score was 1 (active).

With `C#CCSc1nnc(-c2cccc3ccccc23)o1` as the compound, how does the manual score read?
Its manual score is 0 (inactive).

Which manual score does the source give for `Cc1cc(CC(C)C)n(-c2nc3ccccc3c(=O)n2OCC(N)=O)n1` here?
The manual score was 0 (inactive).

Which manual score does the source give for `O=C1CC(N2CCN(c3nc4ccccc4s3)CC2)C(=O)N1c1ccc(F)cc1` (centres undefined) here?
Its manual score is 0 (inactive).

With `COc1ccc(/C=C2\SC(=O)NC2=S)cc1OC` as the compound, how does the manual score read?
Its manual score is 1 (active).

With `CCN(CC)CCN1C(=O)c2oc3ccccc3c(=O)c2C1c1ccc(C)cc1` (centres undefined) as the compound, how does the manual score read?
The manual score was 0 (inactive).

With `Cc1cc(C)nc(N2CCCC(C(=O)NCCc3ccc(F)cc3)C2)n1` (centres undefined) as the compound, how does the manual score read?
Its manual score is 0 (inactive).

Which manual score does the source give for `O=C(Nc1ccc(N2CCCCC2)c(Cl)c1)c1ncn[nH]1` here?
The manual score was 0 (inactive).

For `O=C(Nc1ccc(O)c(-c2nc3ccccc3s2)c1)C1=COCCO1`, which manual score is on record?
Its manual score is 0 (inactive).

Which manual score does the source give for `Cc1ccc(/C=N/n2c(-c3cccs3)n[nH]c2=S)cc1` here?
The manual score was 1 (active).

Which manual score does the source give for `COc1ccc(NC(=O)CSc2nc3ccccc3c(=O)n2CCCN2CCCCC2)c(OC)c1` here?
The manual score was 0 (inactive).

Which manual score does the source give for `C1CCC2(CC1)OCC1(CO2)COC2(CCCCC2)OC1` here?
The manual score was 0 (inactive).

With `C=CCN(CC=C)C(=S)NC(=O)c1ccc(OC)c(Br)c1` as the compound, how does the manual score read?
The manual score was 1 (active).

For `CN(C)CCCOc1nc2c(c(=O)n(C)c(=O)n2C)n1C`, which manual score is on record?
Its manual score is 1.5 (inactive).

Which manual score does the source give for `CCCCn1c(N)c(C(=S)NC(=O)CC(C)(C)C)c(=O)n(C)c1=O` here?
The manual score was 1 (active).

With `S=C(Nc1ccccc1)Nc1cc(Cl)ccc1Oc1ccccc1` as the compound, how does the manual score read?
The manual score was 0 (inactive).

For `Cc1ccccc1C(=O)Nc1ccccc1C(=O)N/N=C\c1ccco1`, which manual score is on record?
The manual score was 1 (active).

Which manual score does the source give for `Oc1cccc(NC(=S)Nc2ccc(SC(F)F)cc2)c1` here?
Its manual score is 0 (inactive).

With `Cc1csc(SCC(=O)Nc2nc3ccccc3s2)n1` as the compound, how does the manual score read?
Its manual score is 0 (inactive).

Which manual score does the source give for `O=C(c1ccc(COc2c(F)c(F)c(F)c(F)c2F)o1)N1CCN(Cc2ccc3c(c2)OCO3)CC1` here?
The manual score was 0 (inactive).

Which manual score does the source give for `CC(C)n1c(NCc2c[nH]c3ccccc23)nc2ccccc21` here?
The manual score was 0 (inactive).

Which manual score does the source give for `CCCCOC(=O)c1ccc(NC(=S)NC(=O)c2c(Cl)cnn2CC)cc1` here?
The manual score was 1 (active).

Which manual score does the source give for `CCn1c(O)c(N=NC2=NC(=O)CS2)c2cc(C)ccc21` here?
The manual score was 1 (active).
